From PubChem BioAssay
Shown are actives, neighbours in structure and some others; about 18% of the full set was active somewhere.
TDP1 block = blocks human tyrosyl-DNA phosphodiesterase 1 | 350,000 compounds, 0.28% hits | AID 485290 | Potency, µM (doses to about 130 µM), without a hit: at the highest dose activity change, negative = inhibition, hits mostly inhibitors | Q9NUW8 | recombinant TDP1, AlphaScreen DNA substrate cleavage; note: potency is the fitted concentration of half-maximal effect; nearly all actives have a fitted effect of over 40% in size
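Signal: AlphaScreen proximity between streptavidin donor and anti-FITC acceptor beads on intact substrate. Reaction: Tdp1 1 nM, substrate 15 nM final, 5 min RT after 15 min compound preincubation.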
TDP1 cell CPT = growth inhibition of DT40 Tdp1-/-;hTDP1 cells with camptothecin (screen for TDP1 inhibitors); chicken DT40 Tdp1-/-;hTDP1 cells + 20 nM CPT, ATP luminescence, 48 h; Potency, µM (doses to about 46.2 µM), inactives show at the top dose activity change, negative = growth inhibition, hits mostly inhibitors; 420,000 compounds, 12% hits; AID 686979; note: potency is the fitted concentration of half-maximal effect; nearly all actives have a fitted effect of over 55% in size
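Cell growth measured by CellTiter-Glo luminescence after a minimum 48 h, 37 C compound exposure with 20 nM CPT in Tdp1-knockout DT40 cells stably expressing hTDP1, seeded 400/well; qHTS titration format.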
DT40 TDP1 no CPT = qHTS for Inhibitors of human tyrosyl-DNA phosphodiesterase 1 (TDP1): qHTS in cells in absence of CPT | Potency, µM (series often up to 46.2 µM), inactives show at the highest dose activity change, negative = growth inhibition, usual class: inhibitors | AID 686978, 2013 | DT40 Tdp1-/- hTDP1 cells, no CPT, ATP luminescence, 48 h | 420,000 compounds, 15% hits; note: potency is the fitted concentration of half-maximal effect; nearly all actives have a fitted effect of over 55% in size
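Seeded 400 DT40-hTDP1 cells/well (vehicle DMSO, no 20 nM CPT); pinned compounds; ≥48 hr at 37 °C; CellTiter-Glo luminescence as viability measure.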
Six1-Eya2 blk = Six1/Eya2 interaction inhibition; AlphaScreen GST-Six1/His-Eya2 binding, biochemical; active compounds read low; activity change, % (concentration not given with the values); 360,000 compounds, 0.56% hits; in the data active = activity change below about -65%; inconclusive = mostly about -30% to -63%
Target sequence (O00167 whole entry, looked up): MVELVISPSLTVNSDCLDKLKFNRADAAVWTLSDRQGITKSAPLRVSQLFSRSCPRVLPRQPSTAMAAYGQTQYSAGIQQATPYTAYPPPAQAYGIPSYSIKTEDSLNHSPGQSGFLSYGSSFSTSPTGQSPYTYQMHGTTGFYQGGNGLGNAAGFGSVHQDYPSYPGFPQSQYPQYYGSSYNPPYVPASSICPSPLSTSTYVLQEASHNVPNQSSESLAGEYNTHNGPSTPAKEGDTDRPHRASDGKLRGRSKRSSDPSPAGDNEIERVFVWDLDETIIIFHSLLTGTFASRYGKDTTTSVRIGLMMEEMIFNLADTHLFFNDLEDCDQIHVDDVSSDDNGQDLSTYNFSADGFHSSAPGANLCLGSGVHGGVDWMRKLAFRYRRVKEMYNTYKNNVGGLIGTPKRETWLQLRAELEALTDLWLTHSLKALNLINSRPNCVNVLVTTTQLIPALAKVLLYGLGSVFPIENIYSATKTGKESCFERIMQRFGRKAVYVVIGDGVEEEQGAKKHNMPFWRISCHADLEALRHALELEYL
Target sequence (Q15475 whole entry, looked up): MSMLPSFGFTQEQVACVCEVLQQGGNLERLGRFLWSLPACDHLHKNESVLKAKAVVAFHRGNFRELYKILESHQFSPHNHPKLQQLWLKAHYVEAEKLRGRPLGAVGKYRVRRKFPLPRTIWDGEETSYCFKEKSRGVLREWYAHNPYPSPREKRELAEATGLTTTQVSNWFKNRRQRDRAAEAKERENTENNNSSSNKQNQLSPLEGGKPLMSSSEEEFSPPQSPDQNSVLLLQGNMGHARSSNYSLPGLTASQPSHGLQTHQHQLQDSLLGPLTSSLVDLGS
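Six1/Eya2 binding was read as AlphaScreen signal after compounds were pinned into GST-Six1 plus His-tagged Eya2 (5X stock 250/500 nM) in pH 8.0 Tris/NaCl/TCEP buffer, beads added, then incubated 1 h, 37 C, dark.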
CtBP-E1A inh = blocks the CtBP interaction with E1A; 340,000 compounds, 0.49% hits; AlphaScreen GST-E1A/His-CtBP binding, 1536-well; active compounds read low; activity change, % (test concentration not listed); in the data active = activity change below about -65%; inconclusive = mostly about -30% to -63%
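Homogeneous bead-based format: GST-tagged E1A captured on glutathione donor beads, His-tagged CtBP on nickel acceptor beads; compounds precede bead addition by 2 h at 37 °C.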
IL-1B inflam inh = inflammasome signaling inhibition, IL-1 beta readout; THP-1 LPS/ATP IL-1B secretion, AlphaLISA, 16 h; active compounds read low; activity change, % at 57.5 µM; 360,000 compounds, 4.7% hits; AID 743279; in the data active = activity change below about -50%; inconclusive = mostly about -30% to -49%
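THP-1 cells pretreated 1 hr with compounds (up to 57.5 uM final), then stimulated with LPS (250 ng/mL final) plus ATP (1.25 mM final); secreted IL-1B measured by AlphaLISA after 16 hr, decreased signal indicating inhibition.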
* marks the source's active call; other numbers are inactive results; ? = inconclusive; nt = no result shown; ! = not active in a repeat; [ ] = remark or other dose. Unless noted, calls come from the whole dose curve; as a rule, active = well fitted curve in the direction sought with a large enough effect; inconclusive = small, poorly fitted or top-dose-only effect, or another doubt; inactive = no such curve, though single readings can be large; an effect the other way counts as inactive or inconclusive. % is set by controls: 0 for no effect and ±100 for the full control effect.

SMILES	TDP1 block	TDP1 cell CPT	DT40 TDP1 no CPT	Six1-Eya2 blk	CtBP-E1A inh	IL-1B inflam inh
Cc1cccc2sc(N3CCN(C(=O)c4cccs4)CC3)nc12	-4%	-15%	-28%	5	0	-78*
CCN(c1ccc(OC)cc1)S(=O)(=O)c1nnc(NC(=O)CC(C)C)s1	nt	-20%	2%	-10	1	-53*
S=c1[nH]nc(-c2cc(-c3ccsc3)n[nH]2)n1-c1cccc2ccccc12	5%	?	29µM*	-12	?	0
COc1cccc(OC)c1C(=O)NC(C)C12CC3CC(CC(C3)C1)C2 (stereo not given)	4%	?	?	3	2	14
CCc1ccc(Cc2cnc(NC(=O)c3ccc4c(c3)CC(c3ccccc3)OC4=O)s2)cc1 (stereo not given)	5%	?	18µM*	nt	nt	nt
Cc1c(Nc2c3ccccc3nc3ccccc23)c(=O)n(-c2ccccc2)n1C	1%	-9%	-15%	2	7	6
Fc1ccc(Nc2nc(-c3ccncc3)nc3ccccc23)cc1	5%	?	?	3	-4	39
Cc1onc(-c2ccccc2Cl)c1-c1nc(-c2ccccn2)no1	-2%	?	16µM*	5	-2	-17
CCN(CC)C(=O)C1CCCN(Cc2nc(-c3cnccn3)no2)C1 (stereo not given)	5%	-16%	4%	2	3	14
CCc1ccc(NC(=O)CCn2c(-c3ccc(OC)cc3)cc(C(C)=O)c2C)cc1	7%	16µM*	16µM*	nt	nt	nt
COc1ccc(Nc2ccc3cc(S(=O)(=O)N4CCCC4)ccc3n2)cc1OC	8%	18µM*	21µM*	nt	nt	nt
C=C(Br)COC(c1ccco1)[C@H](Cc1ccccc1)NC(=O)OC(C)(C)C (stereo not given in full)	nt	?	11µM*	nt	nt	nt
CC(=O)Nc1cccc(-c2ccnc3c2CC(C(=O)Nc2cccc(Oc4ccccc4)c2)O3)c1 (stereo not given)	nt	?	?	-14	-11	-8
C=CCN1C(=O)C(Cc2ccc(OC)cc2)S/C1=N\N=C\c1cccs1 (stereo not given)	4%	-26%	-11%	-1	3	3
COCCNc1nc(SCC(=O)N2CCN(c3ccccc3)CC2)nc2ccccc12	5%	?	?	-8	-9	-20
CC(=O)c1ccc(OCC(O)CN2C(C)CCCC2C)cc1 (stereo not given)	-1%	7%	2%	4	5	-4
CCCN1C2=NCCCN2c2ccccc21	-1%	2%	-6%	8	5	22
CCN(CC)C(=O)COC(=O)c1ccc(C)c(NC(=O)c2ccco2)c1	-3%	-6%	1%	5	2	21
Cc1cccc(Cc2c(C)nc3c(C(=O)NCc4ccco4)cnn3c2C)c1	6%	22µM*	11µM*	-13	8	-78*
CCN(CC)CCn1c2c(c(SCC(=O)Nc3cccc4ccccc34)nc1=O)CCC2	1%	-29%	?	-1	-22	-90*
C[C@@H]1C[C@H]2[C@@H]3C[C@H](F)C4=CC(=O)C=C[C@]4(C)[C@@]3(F)[C@@H](O)C[C@]2(C)[C@@]1(O)C(=O)COC(=O)C(C)(C)C	5%	23µM*	23µM*	-21	-13	0
O=C(CNC(=O)c1ccc(OC(F)F)cc1)NCC1CCCO1 (stereo not given)	4%	-6%	-3%	2	15	4
COc1cccc2c(=O)n(CC(=O)N3CCC(C)CC3)ccc12	8%	8%	1%	7	1	6
Cc1cccc(C)c1-n1nnnc1SCC(=O)N1CCNC1=O	-8%	?	-39%	-2	8	14
Cc1ccc(C2=NS(=O)(=O)N(C)C(C(=O)Nc3ccc4c(c3)OCO4)=C2)cc1	nt	?	?	-27	-10	11
SMILES	TDP1 block	TDP1 cell CPT	DT40 TDP1 no CPT	Six1-Eya2 blk	CtBP-E1A inh	IL-1B inflam inh
Cc1ccc2[nH]c(=O)c3cc(C(=O)NCCN4CCN(C)CC4)sc3c2c1	-3%	-20%	-20%	-7	3	-13
O=C(NCc1ccccc1)C1c2ccccc2OCC(=O)N1CCc1c[nH]c2ccccc12 (stereo not given)	nt	-28%	?	-7	-3	4
Cc1ccc(-c2c(CN3CCN(c4cc(C)ccc4C)CC3)csc2C)cc1	3%	?	16µM*	nt	nt	nt
CCCCn1c2nc3ccccc3nc2c2c(=O)n(C(C)CC)cnc21 (stereo not given)	3%	10µM*	23µM*	28	42	?
CCOC(=O)C1=C(C(=O)OCC)c2ccc(OC)c(OC)c2C1	nt	2%	18µM*	-2	-14	-3
Cc1cc2nc(C)n(CCCN)c2cc1C	-1%	23µM*	18µM*	6	-3	27
CC(=O)Oc1ccc2c(c1)O/C(=C\c1ccncc1)C2=O	5%	?	-23%	5	-1	?
OC(COc1ccccc1)CN1C2=NCCCN2c2ccccc21 (stereo not given)	-1%	?	10µM*	-1	-1	-15
O=C(CNc1ccc(Br)cc1)c1ccccc1	4%	?	0%	-1	8	-23
COc1ccc(/C=C(\C#N)c2nc3ccccc3[nH]2)cc1O	nt	15µM*	21µM*	-13	-1	?
CSc1nsc(SCC(=O)Nc2ccc(O)c(C(=O)O)c2)n1	0%	-11%	21%	-10	-16	-11
O=C(Nc1ccccc1C1CC1)c1cccs1	6%	-2%	-17%	13	9	-10
COc1ccc(-c2nc3scc(CCNS(=O)(=O)c4ccc(NC(C)=O)cc4)n3n2)cc1	0%	?	?	nt	nt	nt
Cc1ccc(-n2cc(CNCCn3nc(C)cc3C)c(-c3ccc(F)cc3)n2)cc1	-1%	15µM*	23µM*	2	-3	-91*
Cc1ccc(C2c3cccn3CCN2S(=O)(=O)c2ccc([N+](=O)[O-])cc2)cc1 (stereo not given)	13%	?	18µM*	nt	nt	nt
C#CCOCCOCCOCCNc1nc(N2CCN(C(=O)CCCCCCCCCCNC(=O)[C@H](CCCCN)n3cc(C)nn3)CC2)nc(N2CCN(C(=O)CCCCCCCCCCNC(=O)[C@@H]([C@H](C)O)n3cc(C)nn3)CC2)n1	3%	?	?	-3	-8	-60*
COc1cccc(CNC(=O)CCC2CCCN(C(=O)c3cccc4c(C)c(C)[nH]c34)C2)c1 (stereo not given)	5%	?	?	-19	0	?
